# Data published in PubChem BioAssay (NCI).
# The panel holds about 83,000 compounds, 20% with a hit somewhere; the sample as a whole holds those more often.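 Treatment: one concentration, 48 hours, 96-well format. Scoring: percent growth, with anything below 10 considered active.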 Activity calls are given as the source filed them.
# Assays:
# Assay in all cases: NCI-60 one-dose screen, 48 h (100 = growth as untreated, 0 = no growth, -100 = all killed)
# DU-145 prostate = conditions: 10 µM
# K-562 leukemia = conditions: 10 µM
# MALME-3M melanoma = conditions: 10 µM
# MDA-MB-231 breast = conditions: 10 µM
# RXF 393 renal = conditions: 10 µM
# SF-268 CNS = conditions: 10 µM
# SF-295 CNS = conditions: 10 µM
# SF-539 CNS = conditions: 10 µM
# UACC-257 melanoma = conditions: 10 µM
# M14 melanoma = conditions: 10 µM
# HCT-15 colon = conditions: 10 µM
# SNB-19 CNS = conditions: 10 µM
# U251 CNS = conditions: 10 µM
# PC-3 prostate = conditions: 10 µM
# SK-MEL-5 melanoma = conditions: 10 µM
# UACC-62 melanoma = conditions: 10 µM unless noted
# LOX IMVI melanoma = conditions: 10 µM
# SK-MEL-28 melanoma = conditions: 10 µM
# SNB-75 CNS = conditions: 10 µM
# HT29 colon = conditions: 10 µM
SMILES,growth (DU-145 prostate),growth (K-562 leukemia),growth (MALME-3M melanoma),growth (MDA-MB-231 breast),growth (RXF 393 renal),growth (SF-268 CNS),growth (SF-295 CNS),growth (SF-539 CNS),growth (UACC-257 melanoma),growth (M14 melanoma),growth (HCT-15 colon),growth (SNB-19 CNS),growth (U251 CNS),growth (PC-3 prostate),growth (SK-MEL-5 melanoma),growth (UACC-62 melanoma),growth (LOX IMVI melanoma),growth (SK-MEL-28 melanoma),growth (SNB-75 CNS),growth (HT29 colon)
[O-][N+](=Nc1cccc(Cl)c1)c1cccc(Cl)c1,108% (inactive),133% (inactive),101% (inactive),102% (inactive),102% (inactive),110% (inactive),104% (inactive),92.8% (inactive),117% (inactive),96.4% (inactive),78.1% (inactive),100% (inactive),84.1% (inactive),96.4% (inactive),95.9% (inactive),87.5% (inactive),97.4% (inactive),113% (inactive),–,–
NCC(=O)CCC(=O)O,121% (inactive),109% (inactive),101% (inactive),107% (inactive),98.3% (inactive),101% (inactive),106% (inactive),110% (inactive),105% (inactive),113% (inactive),106% (inactive),113% (inactive),96.7% (inactive),100% (inactive),–,114% (inactive),99.6% (inactive),103% (inactive),104% (inactive),–
O=C(CN1CCNCC1)N1CCOCC1,130% (inactive),97.5% (inactive),96.3% (inactive),110% (inactive),123% (inactive),110% (inactive),102% (inactive),99.5% (inactive),109% (inactive),103% (inactive),104% (inactive),102% (inactive),106% (inactive),100% (inactive),–,106% (inactive),98.4% (inactive),115% (inactive),86.9% (inactive),–
C/C(=C\c1cc(Cl)ccc1OCC(=O)O)[N+](=O)[O-],108% (inactive),105% (inactive),127% (inactive),123% (inactive),134% (inactive),103% (inactive),108% (inactive),109% (inactive),102% (inactive),103% (inactive),101% (inactive),117% (inactive),102% (inactive),96.2% (inactive),111% (inactive),109% (inactive),88.6% (inactive),118% (inactive),112% (inactive),–
CC(=O)c1ccc(C)c(N)c1,110% (inactive),102% (inactive),107% (inactive),115% (inactive),111% (inactive),100% (inactive),101% (inactive),101% (inactive),102% (inactive),92.5% (inactive),100% (inactive),99% (inactive),–,92.8% (inactive),110% (inactive),99.9% (inactive),76.8% (inactive),105% (inactive),97.6% (inactive),–
CC1(C)Nc2cccc3c(N=Nc4ccc(N=Nc5ccccc5)c5ccccc45)ccc(c23)N1,120% (inactive),123% (inactive),132% (inactive),66.9% (inactive),124% (inactive),106% (inactive),100% (inactive),94.5% (inactive),95.9% (inactive),91.6% (inactive),77.5% (inactive),124% (inactive),110% (inactive),89.6% (inactive),92.9% (inactive),79.2% (inactive),77.6% (inactive),116% (inactive),73% (inactive),–
COc1cc(C(=O)N/N=C/c2cccc([N+](=O)[O-])c2)cc(OC)c1OC,87.4% (inactive),35.8% (inactive),40.1% (inactive),65.1% (inactive),60% (inactive),73.6% (inactive),48.2% (inactive),66.2% (inactive),76.3% (inactive),29.9% (inactive),52.1% (inactive),69.7% (inactive),55.6% (inactive),67.5% (inactive),–,50.5% (inactive),50.2% (inactive),62.1% (inactive),29.5% (inactive),–
O=S(=O)(O)CC(O)CN1CCN(CCO)CC1 (stereo not drawn),111% (inactive),97.4% (inactive),114% (inactive),119% (inactive),105% (inactive),109% (inactive),119% (inactive),111% (inactive),97.8% (inactive),105% (inactive),102% (inactive),115% (inactive),106% (inactive),81.1% (inactive),107% (inactive),117% (inactive),96.8% (inactive),117% (inactive),102% (inactive),–
COc1cc2cc(c1Cl)N(C)C(=O)C[C@H](OC(=O)[C@H](C)N(C)C(C)=O)[C@]1(C)O[C@H]1[C@H](C)[C@@H]1C[C@@](O)(NC(=O)O1)[C@H](OC)C=C/C=C(\C)C2,-40.4% (active),-2.18% (active),33.7% (inactive),-13.1% (active),13.3% (inactive),23.5% (inactive),-13.8% (active),-23.5% (active),12.4% (inactive),-26.2% (active),–,14.4% (inactive),11.5% (inactive),0.19% (active),-24.4% (active),9.3% (active),18.4% (inactive),–,-49% (active),-29.3% (active)
NC(=S)NN=C1CCCC1,96.8% (inactive),65.7% (inactive),85.3% (inactive),95% (inactive),107% (inactive),89.3% (inactive),95.7% (inactive),110% (inactive),66.9% (inactive),83.1% (inactive),77.9% (inactive),105% (inactive),73.2% (inactive),89.9% (inactive),97.8% (inactive),103% (inactive),88.6% (inactive),101% (inactive),99.3% (inactive),–
CC(O)COc1ccc(-c2ccccc2)cc1 (stereo not drawn),108% (inactive),102% (inactive),115% (inactive),96.6% (inactive),106% (inactive),99.4% (inactive),107% (inactive),104% (inactive),119% (inactive),108% (inactive),96.3% (inactive),98.4% (inactive),–,101% (inactive),99.1% (inactive),92.4% (inactive),101% (inactive),103% (inactive),102% (inactive),–
COc1ccc(NC(=O)CCl)cc1,94.6% (inactive),93.4% (inactive),88.6% (inactive),81.6% (inactive),69.7% (inactive),73.3% (inactive),101% (inactive),83.5% (inactive),60.4% (inactive),75.1% (inactive),72.3% (inactive),104% (inactive),–,74.6% (inactive),65.3% (inactive),83.1% (inactive),–,97.2% (inactive),–,–
CCOc1ccc2[nH]c(=S)sc2c1,111% (inactive),90.8% (inactive),97.8% (inactive),104% (inactive),116% (inactive),103% (inactive),111% (inactive),106% (inactive),104% (inactive),99% (inactive),108% (inactive),103% (inactive),106% (inactive),101% (inactive),101% (inactive),104% (inactive),98.6% (inactive),109% (inactive),92% (inactive),–
CNC(=O)c1ccccc1CC1(O)c2ccccc2Oc2ccccc21,61.3% (inactive),22% (inactive),29.9% (inactive),66.3% (inactive),61.3% (inactive),57.7% (inactive),36.8% (inactive),56.5% (inactive),58% (inactive),42.2% (inactive),44.6% (inactive),93% (inactive),47.8% (inactive),35.3% (inactive),41.9% (inactive),43.6% (inactive),57.9% (inactive),63.8% (inactive),58.3% (inactive),–
O=C(NC1CCCCC1)OCc1c(COC(=O)NC2CCCCC2)c(-c2ccc(Cl)c(Cl)c2)n2c1CCC2,20.2% (inactive),10.5% (inactive),31.8% (inactive),42.3% (inactive),-13.6% (active),29.2% (inactive),24.7% (inactive),20.1% (inactive),66.2% (inactive),21.6% (inactive),–,44.5% (inactive),29.4% (inactive),55.1% (inactive),41.6% (inactive),9.04% (active),13.3% (inactive),75.6% (inactive),15.7% (inactive),26.7% (inactive)
COC1=CC(=O)c2nc(Cl)ccc2C1=O,63% (inactive),0.0099% (active),130% (inactive),-25.5% (active),-53.9% (active),63.6% (inactive),115% (inactive),88.3% (inactive),-30.9% (active),-5.38% (active),100% (inactive),113% (inactive),-42.5% (active),21.7% (inactive),–,17.4% (inactive),-95.7% (active),111% (inactive),48.6% (inactive),–
